Where “and” joins values, the source holds several entries; their conditions need not be identical. Equal values may be shown once. Results filed as inconclusive are left out. Calls of active or inactive are those of the source. The call rests on the fitted dose curve; in most records, active means well fitted inhibition curve with a large enough effect; inconclusive means small, poorly fitted or top-dose-only effect; inactive means flat fitted curve, though single readings scatter.

Sequence of 15-hydroxyprostaglandin dehydrogenase [NAD(+)] (Homo sapiens) (P15428 whole entry, looked up): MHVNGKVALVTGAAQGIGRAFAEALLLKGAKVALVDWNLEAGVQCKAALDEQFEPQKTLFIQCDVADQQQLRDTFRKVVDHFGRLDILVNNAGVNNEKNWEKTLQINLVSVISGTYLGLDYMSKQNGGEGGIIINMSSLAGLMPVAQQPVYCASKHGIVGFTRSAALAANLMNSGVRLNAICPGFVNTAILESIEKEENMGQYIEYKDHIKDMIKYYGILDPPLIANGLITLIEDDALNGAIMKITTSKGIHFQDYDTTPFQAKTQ

The target of this assay is 15-hydroxyprostaglandin dehydrogenase [NAD(+)] (Homo sapiens) (UniProt P15428). The assay is described as follows: Extended Characterization of HPGD Inhibitors: Activity in Primary Assay (HPGD). To be noted: recombinant HPGD, NADH fluorescence, PGE2 substrate; series mostly up to 57.1 µM. An excerpt:
The central role of HPGD is to inactivate prostaglandins such as prostaglandin E2 (PGE2) or prostaglandin D2 (PGD2). These prostaglandins are involved in a number of processes, including inflammation, differentiation, and cellular signaling, which makes HPGD an important target for pharmacological intervention. Inhibition of 15-PGDH (HPGD) activity was screened by utilizing prostaglandin as an electron donor and NAD+ as an electron acceptor/cofactor. An increase in the fluorescence intensity due to conversion of NAD+ to NADH was used to measure the enzyme activity. All compounds were screened using a qHTS approach, where compounds are assayed using at least seven concentrations to generate concentration-response curves for every compound. Briefly, qHTS uses an inter-plate dilution method where the first plate contains the highest concentration of a set of compounds in DMSO, while subsequent plates contain the same compounds in the same well locations, but at successive lower concentrations. NIH Chemical Genomics Center [NCGC] NIH Molecular Libraries Probe Centers Network [MLPCN] MLPCN Grant: MH084681 Assay Submitter (PI): Structural Genomics Consortium
Three uL of enzyme (20 nM final concentration) were dispensed to 1536-well Greiner black solid bottom plates. Compounds (23 nL) were transferred via Kalypsys PinTool. The plates were incubated for 15 min at room temperature, and then 1 uL of substrate/cofactor solution (Substrate/cofactor solution: 1 mM NAD+ and 30 uM prostaglandin (Sigma, prostaglandin E2, #P5640)) were added to start the reaction. The plates were immediately transferred to and read 4 times every 30 seconds on a ViewLux High-throughput CCD imager (Perkin-Elmer) using 340 nm excitation and 450 nm emission fluorescence protocol. The fluorescence intensity difference between the last and the first time points, normalized against controls, was used to compute reaction progress.
Take `CCOC(=O)c1ccc(-n2c(C)cc(-c3nnc4n3CCCCC4)c2C)cc1`: the Potency was 38.3 nM (active).
With `Cc1cccc(-n2cnc3cc(C(=O)N4CCCCC4)ccc32)c1` the figure was 34.1 nM (active) and 19.2 nM (active); with `c1ccc(-n2cc(-c3nnc4n3CCCCC4)c3ccccc32)cc1`, 681 nM (active).
With `Cc1cc(-c2nnc3n2CCCCC3)c(C)n1-c1ccc(C(F)(F)F)cc1` the figure was 68.1 nM (active); with `Cc1cccc(-n2cnc3cc(C(=O)N4CCCC(C)(C)C4)ccc32)c1`, 68.1 nM (active); with `Cc1cc(-c2nnc3n2CCCCC3)c(C)n1-c1ccc(Br)cc1`, 48.2 nM (active).
On to `O=C(c1ccc2c(c1)ncn2-c1cccc(C(F)(F)F)c1)N1CCCCC1`, for which the Potency is 48.2 nM (active).
In the case of `CCCCNC(=O)c1ccc2c(c1)ncn2-c1cccc(C)c1` it was 1360 nM (active); in that of `Fc1cccc(CSc2nc3ncc(Br)cc3[nH]2)c1`, 341 nM (active).
In the case of `Cc1cccc(-n2cnc3cc(C(=O)N4CCCCCC4)ccc32)c1` it was 27.1 nM (active).
With `COc1ccc(CSc2nc3ncc(Br)cc3[nH]2)cc1F` the figure was 85.7 nM (active).
On to `N#Cc1ccccc1CCc1nc2ncc(Br)cc2[nH]1`, for which the Potency was 19200 nM (active).
Consider `CC(C)(C)c1ccc(-n2cnc3cc(C(=O)N4CCCCC4)ccc32)cc1`, for which the Potency is 54.1 nM (active).
For `O=C(c1ccc2c(c1)ncn2-c1cccc(Cl)c1)N1CCCCC1`, the Potency is 12.1 nM (active).
Consider `COc1ccccc1-n1cnc2cc(C(=O)N3CCCCC3)ccc21`, for which the Potency was 27.1 nM (active).
With `Cc1cccc(-n2cnc3cc(C(=O)NC4CCCCC4)ccc32)c1`, the Potency was 3040 nM (active).
In the case of `N#Cc1cccc(CSc2nc3ncc(Br)cc3[nH]2)c1` it was 136 nM (active); in that of `Cc1cc(-c2nnc3n2CCCCC3)c(C)n1-c1cccc(C(F)(F)F)c1`, 48.2 nM (active).
As to `CC(C)c1cccc(-n2cnc3cc(C(=O)N4CCCCC4)ccc32)c1`, the Potency is 68.1 nM (active).
In the case of `Brc1cnc2nc(SCc3cccnc3)[nH]c2c1` it was 1360 nM (active); in that of `Brc1cnc2nc(SCc3ccccn3)[nH]c2c1`, 3410 nM (active).
As for `O=[N+]([O-])c1cccc(CSc2nc3ncc(Br)cc3[nH]2)c1`, the Potency is 68.1 nM (active).
With `Cc1cc(-c2nnc3n2CCCCC3)c(C)n1-c1ccccn1` the figure was 1080 nM (active).
On to `Cc1cccc(-n2cnc3cc(C(=O)N4CCCC(c5ccccc5)C4)ccc32)c1` (stereo not given), for which the Potency was 429 nM (active).
For the molecule `Clc1ccccc1CSc1nc2ncc(Br)cc2[nH]1`, the Potency was 54.1 nM (active).
Consider `Cc1cc(-c2nnc3n2CCCCC3)c(C)n1-c1ccc([N+](=O)[O-])cc1`, for which the Potency is 108 nM (active).
Take `Cc1cccc(-n2cnc3cc(C(=O)N4CCCC(C(C)C)C4)ccc32)c1` (stereo not given): the Potency is 48.2 nM (active).
Regarding `Cc1cccc(-n2cnc3cc(C(=O)N4CCC(C(F)(F)F)CC4)ccc32)c1`, the Potency is 1520 nM (active).
`Cc1cccc(-n2cnc3cc(C(=O)N4CC(C)CC(C)C4)ccc32)c1` (stereo not given): the Potency was 271 nM (active).
Take `O=[N+]([O-])c1ccccc1CSc1nc2ncc(Br)cc2[nH]1`: the Potency is 96.1 nM (active).
`Brc1cnc2nc(SCc3ccncc3)[nH]c2c1`: the Potency is 1520 nM (active).
In the case of `Brc1cnc2nc(SCc3ccccc3)[nH]c2c1` it was 8570 nM (active); in that of `Cc1cccc(-n2cnc3cc(C(=O)N4CCN(C)CC4)ccc32)c1`, 2710 nM (active); in that of `O=C(c1ccc2c(c1)ncn2-c1ccccc1)N1CCCCC1`, 21.5 nM (active).
With `COc1ccc(-n2cnc3cc(C(=O)N4CCCCC4)ccc32)cc1` the figure was 19.2 nM (active).
In the case of `Cc1cccc(-n2cnc3cc(C(=O)N4CCC(C#N)CC4)ccc32)c1` it was 19200 nM (active).
As for `Cc1cc(-c2nnc3n2CCCCC3)c(C)n1-c1ccccc1`, the Potency was 121 nM (active) and 54.1 nM (active) and 68.1 nM (active).
With `Cc1ccccc1CSc1nc2ncc(Br)cc2[nH]1` the figure was 76.4 nM (active).
Turning to `Cc1cccc(-n2cnc3cc(C(=O)N4CCCC(C(F)(F)F)C4)ccc32)c1` (stereo not given), the Potency was 68.1 nM (active).
With `Cc1cc(-c2nnc3n2CCCCC3)c(C)n1-c1ccc(C#N)cc1` the figure was 96.1 nM (active).

(Values after PubChem BioAssay AID743171 (National Center for Advancing Translational Sciences (NCATS), 2013).)
